High-throughput results: PubChem BioAssay, several laboratories
Sampled rows, rich in hits. Any-hit rate of the full collection: about 0.97%.
Rv3671c inh = inhibitors of M. tuberculosis serine protease Rv3671c | inhibition, % at 5.96 µM | AID 2606 | P9WHR9 | hit rate 0.048% among 320,000; in the data active means inhibition above about 38%;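 further: extracellular domain of Rv3671c used as enzyme; 0% = enzyme with DMSO and 100% = no enzyme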
FadD28 binding = M. tuberculosis FadD28 bisubstrate binding inhibition; hit rate 0.22% among 360,000; AID 588549; inhibition, % at 12.5 µM; FadD28 bisubstrate probe binding, fluorescence polarization; in the data active means inhibition above about 8.5%, passing the limit was not always enough; inconclusive means no clear call, values can overlap the other calls
RecA intein inh = inhibitors of M. tuberculosis RecA intein splicing | cell-free RecA intein splicing, fluorescence | P9WHJ3 | hit rate 0.75% among 290,000 | AID 2221 | inhibition, % (no concentration beside the values); in the data active means inhibition above about 30%; inconclusive means no clear call, values can overlap the other calls;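 further: 0% = vehicle wells and 100% = reference inhibitor control wells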
BioA inh-1 = blocks M. tuberculosis BioA enzyme activity | inhibition, % at 9.99 µM | purified M. tuberculosis BioA enzyme, plate reader | hit rate 0.096% among 360,000; in the data active means inhibition above about 40%; inconclusive means no clear call, values can overlap the other calls
Mtb UGM inh = inhibitors of M. tuberculosis UDP-galactopyranose mutase; P9WIQ1; purified UGM, fluorescence polarization probe displacement; inhibition, % at 10 µM; hit rate 0.06% among 320,000; AID 504406; in the data active means inhibition above about 10%, passing the limit was not always enough; inconclusive means no clear call, values can overlap the other calls
Target sequence (P9WIQ1 whole entry, looked up): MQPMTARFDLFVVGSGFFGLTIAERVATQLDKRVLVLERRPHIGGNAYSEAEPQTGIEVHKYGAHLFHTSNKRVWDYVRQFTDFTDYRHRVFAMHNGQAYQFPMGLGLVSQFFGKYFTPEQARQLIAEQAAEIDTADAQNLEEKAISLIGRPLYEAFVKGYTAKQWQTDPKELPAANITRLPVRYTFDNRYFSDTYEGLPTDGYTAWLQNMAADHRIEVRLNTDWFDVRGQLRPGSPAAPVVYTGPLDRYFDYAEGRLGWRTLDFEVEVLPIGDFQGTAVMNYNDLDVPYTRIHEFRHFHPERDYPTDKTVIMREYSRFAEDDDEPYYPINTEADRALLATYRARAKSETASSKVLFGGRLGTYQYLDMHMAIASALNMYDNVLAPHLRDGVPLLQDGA
TcdB inh = TcdB glycohydrolase inhibition | P18177 | TcdB glycohydrolase enzymatic assay, plate reader | inhibition, % at 9.99 µM | hit rate 0.24% among 350,000 | AID 652162; in the data active means inhibition above about 10%
BioA inh-2 = inhibitors of Mycobacterium tuberculosis BioA enzyme | max activity, % | 310 tested, under 10 active | purified BioA enzyme, plate reader, dose response | shares compounds with BioA inh-1;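 further: top concentration of the dilution series was 10 µM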
HepG2 tox 2 = HepG2 viability loss; max activity, %; AID 651898; HepG2 cytotoxicity, plate reader; shares compounds with BioA inh-1; 310 tested, under 10 active
NIH3T3 tox 5 = cytotoxicity in NIH3T3 cells; shares compounds with BioA inh-1; plate reader; activity change, negative = cytotoxicity, % at 26 µM; 310 tested, under 10 active
* marks the source's active call; other numbers are inactive results; i = inactive; ? = inconclusive; · = not tested or not shown; [ ] = remark or other dose. Unless noted, how the calls were made is not given here.

SMILES	Rv3671c inh	FadD28 binding	RecA intein inh	BioA inh-1	Mtb UGM inh	TcdB inh	BioA inh-2	HepG2 tox 2	NIH3T3 tox 5
CCCCNC(=O)CC1S/C(=N/N=C/c2ccc(OC)cc2)NC1=O (stereo unspecified)	-1	-3	0	·	0	1	·	·	·
CCc1nn(CC(=O)N2CCN(Cc3ccc4c(c3)OCO4)CC2)c(=O)c2cc3occc3n12	·	0	-2	57*	·	·	22	10	-8
COc1ccc(OC)c(NC(=O)CNC(=O)Cn2cnc3sc(C)cc3c2=O)c1	-14	-1	-3	0	0	1	·	·	·
COc1ccc(-c2nc3cnccn3c2Nc2ccc3c(c2)OCO3)cc1	8	-3	4	54*	0	-2	-3	4	-12
CCc1ccc(NC(=O)C(CC)Sc2nc3ccsc3c(=O)n2CCC(=O)O)cc1 (stereo unspecified)	0	-19	-2	0	2	0	·	·	·
C=CCn1c(SCc2c(C(=O)OC)sc(N)c2C(=O)OC)nnc1-c1ccc(Br)cc1	-1	-1	15	59*	0	·	9	7	1
COc1ccc2c3c([nH]c2c1)[C@H](CO)N(C(=O)c1ccncc1)CC31CN(C(=O)C2CCC2)C1	·	·	·	·	·	1	·	·	·
CCCC#Cc1ccc2c(c1)O[C@H](CN(C)Cc1cccnc1)[C@H](C)CN([C@@H](C)CO)S2(=O)=O	·	·	·	-4	·	0	·	·	·
Cc1nc2nc(SCC(=O)N3CCC4(CC3)OCCO4)nn2c(C)c1Cc1ccccc1	4	-4	3	74*	0	·	-9	25	8
C[C@H](CO)N1C[C@H](C)[C@@H](CN(C)Cc2ccc(F)cc2)Oc2ncc(C3=CCCC3)cc2C1=O	·	·	·	1	·	0	·	·	·
Cc1cccc(-c2nnc(SCC#N)n2-c2ccccc2)c1	2	-1	4	44*	0	·	-6	-6	-5
Cc1cc(NC(=O)CN(C)S(=O)(=O)c2cnc[nH]2)ccc1Br	4	-1	-2	42*	0	0	3	5	-4
Nc1ccc2c3c(cccc13)C(=O)N(c1ccccc1)C2=O	·	-3	-72	·	·	2	·	·	·
COCCNC(=O)C[C@H]1CC[C@@H]2[C@@H](COc3ccc(NC(=O)Nc4cccc(F)c4)cc3C(=O)N2C)O1	·	·	·	55*	·	1	-9	i	-2[23.5 µM]
O=C1C(Cl)=C(N2CCCCCC2)C(=O)N1c1ccccc1Cl	-1	-3	27	·	-1	1	·	·	·
CN(Cc1ccccc1)C(=O)CCS(=O)(=O)c1ccc2c(c1)NC(=O)CS2	3	0	-1	41*	0	·	8	18	8
CCC(Sc1nc2ccsc2c(=O)n1Cc1ccc(C(=O)O)cc1)C(=O)Nc1cccc(OC)c1 (stereo unspecified)	·	-4	·	75*	·	-1	-6	-11	-1
COc1ccc(Nc2c(-c3ccc(OC)cc3)nc3cnccn23)cc1	8	0	-1	46*	2	1	-7	-6	1
Cn1nc(C(C)(C)C)cc1C(=O)O	-4	0	4	·	-2	0	·	·	·
CO[C@H]1CN(C)C(=O)c2cc(NC(=O)C3CC3)ccc2OC[C@@H](C)N(C(=O)c2ccccc2F)C[C@H]1C	·	·	·	-4	·	1	·	·	·
O=C(CSc1nc2cc(C(=O)O)ccc2c(=O)n1-c1ccc(F)cc1)Nc1ccc(F)c(F)c1F	-4	-1	0	81*	2	0	-9	-8	-12
CCc1nc2ccc(Br)cc2c(=O)n1-c1ccccc1C(F)(F)F	-1	-8	-6	60*	-2	2	-7	?	1
O=C(NC1CCCc2c1cnn2-c1cc(F)cc(F)c1)c1ccc[n+]([O-])c1 (stereo unspecified)	-3	1	-1	65*	1	0	4	-7	-2
COc1ccc(Cc2c(-c3ccc(OC)c(OC)c3)nc3c(C)cc(Br)cn23)c(C)c1	·	-4	·	69*	·	0	-8	-7	-2
CCOc1cc(C2C(C#N)=C(N)Oc3n[nH]c(-c4ccncc4)c32)cc([N+](=O)[O-])c1O (stereo unspecified)	-5	-3	12	·	1	1	·	·	·
SMILES	Rv3671c inh	FadD28 binding	RecA intein inh	BioA inh-1	Mtb UGM inh	TcdB inh	BioA inh-2	HepG2 tox 2	NIH3T3 tox 5
CNC(=O)C[C@H]1CC[C@@H]2[C@H](COC[C@@H](O)CN2C(=O)Nc2ccc(Cl)c(Cl)c2)O1	·	·	·	83*	·	-1	-6	i	-7
C[C@@H]1CN([C@H](C)CO)C(=O)c2cc(-c3ccncc3)cnc2O[C@@H]1CN(C)C(=O)c1cccc(F)c1	·	·	·	4	·	0	·	·	·
O=C(c1ccncc1)N1CC[C@@H]2[C@@H](CO)Nc3ccc(Br)cc3[C@@H]21	·	·	·	48*	·	·	-5	i	-2
N#CCC(=O)Nc1ccc(C(=O)OCC(=O)Nc2cccc3ccccc23)cc1	·	0	·	0	·	-1	·	·	·
COc1ccc(NC(=O)Nc2ccc3c(c2)C(=O)N([C@@H](C)CO)C[C@H](C)[C@H](CN(C)Cc2ccncc2)OCCCC[C@@H](C)O3)cc1	·	·	·	0	·	-1	·	·	·
Cc1ccc(-c2nn(CCC(=O)Nc3cccnc3)c(=O)c3ccccc23)cc1	9	-2	4	89*	-3	1	-11	12	-6
COCCNC(=O)C[C@H]1C[C@H]2c3cc(NC(=O)C4CCC4)ccc3O[C@H]2[C@H](CO)O1	·	·	·	4	·	0	·	·	·
CC(C)NC(=O)N[C@H]1CC[C@H](CCNC(=O)C2CCCC2)O[C@H]1CO	·	·	·	-3	·	1	·	·	·
C[C@@H]1CN([C@@H](C)CO)C(=O)Cc2cc(NC(=O)Cc3ccccc3)ccc2O[C@@H]1CN(C)S(=O)(=O)c1ccc(F)cc1	·	·	·	3	·	2	·	·	·
COCCNC(=O)C[C@@H]1CC[C@@H]2[C@H](COc3ccc(NC(=O)Nc4cccc(F)c4)cc3C(=O)N2C)O1	·	·	·	45*	·	0	?	i	9
COc1ccc2c(c1)c(C(=O)CN1CCC3(CC1)OCCO3)c(C)n2Cc1ccccc1	1	-1	-1	59*	1	·	-6	-8	-10
C=CCn1c(COc2ccccc2F)nnc1SCCN1C(=O)c2ccccc2C1=O	1	-5	-1	44*	·	·	-7	12	0
COc1ccc(NC(=O)COc2ccc(/C=C/c3cc[n+](C)cc3)cc2OC)cc1	1	-1	6	·	-1	2	·	·	·
O=C(O)c1cccc2cc(-c3ccccc3)oc(=O)c12	0	·	-2	2	-1	2	·	·	·
O=C(Nc1ccc(F)c(F)c1)c1ccc(-n2cncn2)c([N+](=O)[O-])c1	-3	-1	·	79*	-2	8	2	-5	2
O=C(OC1CCOC1=O)c1cc(-c2cccs2)nc2ccccc12 (stereo unspecified)	-7	-2	-49	1	2	1	·	·	·
